Measured values as given in publication PMC7862700, “An all-to-all approach to the identification of sequence-specific readers for epigenetic DNA modifications on cytosine”.

Experiments:
Test in all cases: DAPPL (digital affinity profiling via proximity ligation, sequencing); 10 mM Tris-HCl pH 7.5, 50 mM NaCl, 1 mM DTT, 4% glycerol, room temperature, 30 min; GST-TFs on glutathione beads, 16-mer random dsDNA library, 0.1% formaldehyde crosslink after washing; high values mean tight binding
Settings in all cases: protein: recombinant; tags: N-terminal GST; dsDNA, one strand shown
[1] = biological target: T1, ERF (Homo sapiens, UniProt P50548 1-548)
T1 sequence: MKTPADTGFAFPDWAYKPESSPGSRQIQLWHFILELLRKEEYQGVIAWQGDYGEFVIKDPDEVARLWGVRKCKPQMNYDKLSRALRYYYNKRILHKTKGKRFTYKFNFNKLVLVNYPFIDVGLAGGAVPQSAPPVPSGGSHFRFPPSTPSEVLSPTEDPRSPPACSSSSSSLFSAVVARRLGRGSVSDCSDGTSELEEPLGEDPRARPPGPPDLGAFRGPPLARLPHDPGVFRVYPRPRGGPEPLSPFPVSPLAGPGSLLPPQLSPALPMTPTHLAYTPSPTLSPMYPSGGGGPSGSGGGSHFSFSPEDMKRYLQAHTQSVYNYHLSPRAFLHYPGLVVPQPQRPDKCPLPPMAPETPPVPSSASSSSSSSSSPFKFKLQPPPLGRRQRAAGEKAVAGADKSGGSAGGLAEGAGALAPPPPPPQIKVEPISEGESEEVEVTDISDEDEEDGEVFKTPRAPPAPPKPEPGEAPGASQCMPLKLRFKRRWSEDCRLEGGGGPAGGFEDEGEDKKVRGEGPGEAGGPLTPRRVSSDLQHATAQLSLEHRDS
Method in brief: (§1)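 Pools of DNA-barcoded human transcription factors, expressed in yeast as GST fusions on glutathione beads and combined with a tag-only sample, were incubated with 200 nmole of a 16-mer random double-stranded DNA library. Incubation took 30 min at room temperature in Tris/NaCl/DTT/glycerol buffer and was followed by washing, 0.1% formaldehyde crosslinking, proximity ligation (BsaI/T4 ligase, 1 h, 37 °C), PCR amplification and sequencing on an Illumina NextSeq500. Binding signal is the ratio of a hexamer's read frequency for a factor to its frequency for the tag-only sample.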

[2] = biological target: T2, ETV3L (Homo sapiens, UniProt Q6ZN32 1-361)
T2 sequence: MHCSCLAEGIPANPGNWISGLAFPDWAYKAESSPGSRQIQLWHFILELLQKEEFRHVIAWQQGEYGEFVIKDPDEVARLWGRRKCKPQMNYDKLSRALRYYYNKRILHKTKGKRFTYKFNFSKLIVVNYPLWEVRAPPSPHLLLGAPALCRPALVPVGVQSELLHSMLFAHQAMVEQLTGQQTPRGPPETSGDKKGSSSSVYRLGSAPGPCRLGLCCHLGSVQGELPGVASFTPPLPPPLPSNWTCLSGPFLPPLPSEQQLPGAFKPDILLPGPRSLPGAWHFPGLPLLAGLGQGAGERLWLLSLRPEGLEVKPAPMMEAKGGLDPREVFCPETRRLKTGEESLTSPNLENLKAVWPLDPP
Method in brief: as §1

[3] = biological target: T3, ETS2 (Homo sapiens, UniProt P15036 1-469)
T3 sequence: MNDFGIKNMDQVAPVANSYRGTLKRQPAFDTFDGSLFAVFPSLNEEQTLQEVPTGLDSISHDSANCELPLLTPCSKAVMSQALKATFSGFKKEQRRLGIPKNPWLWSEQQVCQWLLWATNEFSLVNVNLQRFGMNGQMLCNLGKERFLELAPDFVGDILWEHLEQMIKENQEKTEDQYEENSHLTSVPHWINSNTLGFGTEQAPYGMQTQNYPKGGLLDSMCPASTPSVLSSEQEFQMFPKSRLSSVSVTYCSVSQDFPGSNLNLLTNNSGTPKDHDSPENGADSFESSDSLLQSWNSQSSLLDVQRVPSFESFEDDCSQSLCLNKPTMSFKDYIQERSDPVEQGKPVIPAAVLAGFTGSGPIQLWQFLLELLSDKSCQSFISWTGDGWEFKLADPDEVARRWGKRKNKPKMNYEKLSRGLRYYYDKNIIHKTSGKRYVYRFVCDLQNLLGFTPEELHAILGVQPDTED
Method in brief: as §1

[4] = biological target: T4, SPDEF (Homo sapiens, UniProt O95238 1-335)
T4 sequence: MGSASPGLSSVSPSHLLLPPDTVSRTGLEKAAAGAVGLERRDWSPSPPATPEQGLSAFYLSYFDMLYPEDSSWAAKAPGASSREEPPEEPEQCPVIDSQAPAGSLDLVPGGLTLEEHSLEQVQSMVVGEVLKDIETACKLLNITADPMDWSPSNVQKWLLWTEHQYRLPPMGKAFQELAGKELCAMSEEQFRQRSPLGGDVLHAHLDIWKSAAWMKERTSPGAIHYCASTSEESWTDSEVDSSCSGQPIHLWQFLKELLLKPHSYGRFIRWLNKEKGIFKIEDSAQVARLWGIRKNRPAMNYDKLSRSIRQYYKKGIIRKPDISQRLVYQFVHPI
Method in brief: as §1

[5] = biological target: T5, ETV7 (Homo sapiens, UniProt Q9Y603 1-341)
T5 sequence: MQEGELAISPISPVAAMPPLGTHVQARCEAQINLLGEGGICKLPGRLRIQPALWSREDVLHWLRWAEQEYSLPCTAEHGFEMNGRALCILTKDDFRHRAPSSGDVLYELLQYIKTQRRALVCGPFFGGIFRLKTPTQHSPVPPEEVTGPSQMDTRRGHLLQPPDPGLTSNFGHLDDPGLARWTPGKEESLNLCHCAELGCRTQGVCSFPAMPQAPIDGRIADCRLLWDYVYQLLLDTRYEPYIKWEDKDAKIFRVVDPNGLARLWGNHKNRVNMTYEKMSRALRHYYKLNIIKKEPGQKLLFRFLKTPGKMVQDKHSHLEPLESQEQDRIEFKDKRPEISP
Method in brief: as §1

[6] = biological target: T6, ELF5 (Homo sapiens, UniProt Q9UKW6-2 1-255)
T6 sequence: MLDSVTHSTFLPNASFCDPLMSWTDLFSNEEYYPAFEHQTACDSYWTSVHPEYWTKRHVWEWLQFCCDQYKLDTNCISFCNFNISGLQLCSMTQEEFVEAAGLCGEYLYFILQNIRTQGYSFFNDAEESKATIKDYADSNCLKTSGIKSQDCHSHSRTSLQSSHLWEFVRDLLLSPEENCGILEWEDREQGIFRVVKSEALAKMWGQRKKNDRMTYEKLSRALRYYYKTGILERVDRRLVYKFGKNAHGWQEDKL
Method in brief: as §1

[7] = biological target: T7, ETV3 (Homo sapiens, UniProt P41162-2 1-143)
T7 sequence: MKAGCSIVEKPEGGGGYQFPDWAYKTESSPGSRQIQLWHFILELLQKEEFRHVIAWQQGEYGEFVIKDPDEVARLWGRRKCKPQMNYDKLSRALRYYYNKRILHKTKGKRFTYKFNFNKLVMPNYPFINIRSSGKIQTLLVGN
Method in brief: as §1

[8] = biological target: ETV6 (Homo sapiens, UniProt P41212 1-452)
Method in brief: as §1

ETV6, sequence (P41212 whole entry): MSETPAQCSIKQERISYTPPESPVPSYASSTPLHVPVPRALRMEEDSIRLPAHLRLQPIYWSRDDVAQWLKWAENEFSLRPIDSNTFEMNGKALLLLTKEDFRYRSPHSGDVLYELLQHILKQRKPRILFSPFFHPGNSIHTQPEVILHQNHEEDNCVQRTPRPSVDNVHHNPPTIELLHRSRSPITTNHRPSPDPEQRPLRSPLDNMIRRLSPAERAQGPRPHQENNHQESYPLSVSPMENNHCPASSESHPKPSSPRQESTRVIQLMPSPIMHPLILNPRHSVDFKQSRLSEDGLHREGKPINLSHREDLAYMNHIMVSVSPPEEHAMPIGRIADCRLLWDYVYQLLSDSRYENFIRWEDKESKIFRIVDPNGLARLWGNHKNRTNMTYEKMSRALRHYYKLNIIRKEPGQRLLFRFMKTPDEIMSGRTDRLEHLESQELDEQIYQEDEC

For CTGTTC, the binding signal [1] was 1.52 fold enrichment (6-mer frequency, TF over GST control), the binding signal [2] was 1.31 fold enrichment (6-mer frequency, TF over GST control) and the binding signal [3] was 1.44 fold enrichment (6-mer frequency, TF over GST control). The binding signal [4] was 1.29 fold enrichment (6-mer frequency, TF over GST control), the binding signal [5] was 1.42 fold enrichment (6-mer frequency, TF over GST control) and the binding signal [6] was 1.52 fold enrichment (6-mer frequency, TF over GST control). For the same sequence, the binding signal [7] was 1.51 fold enrichment (6-mer frequency, TF over GST control) and the binding signal [8] was 1.44 fold enrichment (6-mer frequency, TF over GST control).
With ATGCAT the binding signal [1] was 1.21 fold enrichment (6-mer frequency, TF over GST control), the binding signal [2] was 1.26 fold enrichment (6-mer frequency, TF over GST control) and the binding signal [3] was 1.21 fold enrichment (6-mer frequency, TF over GST control). For the same sequence, the binding signal [4] was 1.32 fold enrichment (6-mer frequency, TF over GST control), the binding signal [5] was 1.21 fold enrichment (6-mer frequency, TF over GST control) and the binding signal [6] was 1.15 fold enrichment (6-mer frequency, TF over GST control). The binding signal [7] was 1.26 fold enrichment (6-mer frequency, TF over GST control) and the binding signal [8] was 1.2 fold enrichment (6-mer frequency, TF over GST control).
CTCTGA was tested, and the binding signal [1] was 1.22 fold enrichment (6-mer frequency, TF over GST control), the binding signal [2] was 1.07 fold enrichment (6-mer frequency, TF over GST control) and the binding signal [3] was 1.25 fold enrichment (6-mer frequency, TF over GST control). For the same sequence, the binding signal [4] was 1.11 fold enrichment (6-mer frequency, TF over GST control), the binding signal [5] was 1.34 fold enrichment (6-mer frequency, TF over GST control) and the binding signal [6] was 1.11 fold enrichment (6-mer frequency, TF over GST control). The binding signal [7] was 1.19 fold enrichment (6-mer frequency, TF over GST control) and the binding signal [8] was 1.16 fold enrichment (6-mer frequency, TF over GST control).
With TAAGAT the binding signal [1] was 1.3 fold enrichment (6-mer frequency, TF over GST control), the binding signal [2] was 1.12 fold enrichment (6-mer frequency, TF over GST control) and the binding signal [3] was 1.19 fold enrichment (6-mer frequency, TF over GST control). For the same sequence, the binding signal [4] was 1.31 fold enrichment (6-mer frequency, TF over GST control), the binding signal [5] was 1.19 fold enrichment (6-mer frequency, TF over GST control) and the binding signal [6] was 1.11 fold enrichment (6-mer frequency, TF over GST control). The binding signal [7] was 1.2 fold enrichment (6-mer frequency, TF over GST control) and the binding signal [8] was 1.28 fold enrichment (6-mer frequency, TF over GST control).
ATATCT was tested, and the binding signal [1] was 1.23 fold enrichment (6-mer frequency, TF over GST control), the binding signal [2] was 1.21 fold enrichment (6-mer frequency, TF over GST control) and the binding signal [3] was 1.17 fold enrichment (6-mer frequency, TF over GST control). For the same sequence, the binding signal [4] was 1.22 fold enrichment (6-mer frequency, TF over GST control), the binding signal [5] was 1.2 fold enrichment (6-mer frequency, TF over GST control) and the binding signal [6] was 1.18 fold enrichment (6-mer frequency, TF over GST control). The binding signal [7] was 1.19 fold enrichment (6-mer frequency, TF over GST control) and the binding signal [8] was 1.14 fold enrichment (6-mer frequency, TF over GST control).
In the case of AAGTCC, the binding signal [1] is reported as 1.08 fold enrichment (6-mer frequency, TF over GST control), the binding signal [2] is reported as 1.21 fold enrichment (6-mer frequency, TF over GST control) and the binding signal [3] is reported as 1.27 fold enrichment (6-mer frequency, TF over GST control). For the same sequence, the binding signal [4] was 1.4 fold enrichment (6-mer frequency, TF over GST control), the binding signal [5] was 1.23 fold enrichment (6-mer frequency, TF over GST control) and the binding signal [6] was 1.34 fold enrichment (6-mer frequency, TF over GST control). For the same sequence, the binding signal [7] was 1.37 fold enrichment (6-mer frequency, TF over GST control) and the binding signal [8] was 1.2 fold enrichment (6-mer frequency, TF over GST control).
In the case of TGCTCT, the binding signal [1] is reported as 1.35 fold enrichment (6-mer frequency, TF over GST control), the binding signal [2] is reported as 1.37 fold enrichment (6-mer frequency, TF over GST control) and the binding signal [3] is reported as 1.4 fold enrichment (6-mer frequency, TF over GST control). The binding signal [4] was 1.17 fold enrichment (6-mer frequency, TF over GST control), the binding signal [5] was 1.24 fold enrichment (6-mer frequency, TF over GST control) and the binding signal [6] was 1.27 fold enrichment (6-mer frequency, TF over GST control). For the same sequence, the binding signal [7] was 1.29 fold enrichment (6-mer frequency, TF over GST control) and the binding signal [8] was 1.31 fold enrichment (6-mer frequency, TF over GST control).
With CCTCGA the binding signal [1] was 1.28 fold enrichment (6-mer frequency, TF over GST control), the binding signal [2] was 1.35 fold enrichment (6-mer frequency, TF over GST control) and the binding signal [3] was 1.21 fold enrichment (6-mer frequency, TF over GST control). For the same sequence, the binding signal [4] was 1.23 fold enrichment (6-mer frequency, TF over GST control), the binding signal [5] was 1.42 fold enrichment (6-mer frequency, TF over GST control) and the binding signal [6] was 1.34 fold enrichment (6-mer frequency, TF over GST control). For the same sequence, the binding signal [7] was 1.26 fold enrichment (6-mer frequency, TF over GST control) and the binding signal [8] was 1.29 fold enrichment (6-mer frequency, TF over GST control).
